From PubChem BioAssay (Tox21)
Values joined by “and” are separate entries in the source; they are usually repeats but may differ in a detail not shown here. Equal entries are not always repeated. Records with an inconclusive call do not appear. Entries that show only a call come without a potency. Some structures have more than one record in an assay (separate samples or runs), and their calls can disagree. Active and inactive are the calls of the source. Unless noted, the call rests on the fitted dose curve; in most records, active means well fitted curve in the direction sought with a large enough effect in the repeat runs; inconclusive means weak or mixed curves; inactive means no such curve, though single readings can be large; an effect the other way counts as inactive or inconclusive.

Experiments:
[1] = qHTS assay to identify small molecule antagonists of the estrogen receptor alpha (ER-alpha) signaling pathway using the BG1 cell line in the presence of 0.1 nM 17-beta-estradiol - cell viability counter screen (AID 1259241); further: nearly all actives have a fitted effect of over 40% in size
How it was run: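 Live-cell protease activity (CellTiter-Fluor fluorescence, 30 min) was read in the same wells after VM7Luc4E2 cells had been exposed to compounds with 0.1 nM 17beta-estradiol for 22 hr at 37C.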

[2] = qHTS assay to identify small molecule antagonists of the androgen receptor (AR) signaling pathway using the MDA cell line in the presence of 0.5 nM R1881 - cell viability counter screen (AID 1259242); further: nearly all actives have a fitted effect of over 45% in size
How it was run: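 MDA-kb2 cells (human breast carcinoma, stably carrying MMTV-luciferase reporter) were exposed to compounds with 0.5 nM R1881 (final) for 16 hr at 37C, 0% CO2; viability then read as live-cell protease fluorescence (CellTiter-Fluor, 30 min) in the same wells.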

[3] = qHTS assay to identify small molecule phospholipidosis (PLD) inducers (AID 1259344; active means well fitted curve in the direction sought with a large enough effect; an effect the other way counts as inactive or inconclusive)
How it was run: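 HepG2 cells grown on collagen I take up LipidTOX Red while exposed to compound for 24 h; after fixation they are imaged at 20x and pit metrics are extracted.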

[4] = qHTS assay to identify small molecule HDAC inhibitors (AID 1259364); further: top concentration of the series differs between compounds; nearly all actives have a fitted effect of over 45% in size
How it was run: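 Wild-type HCT-116 cells were plated overnight, exposed to compounds for 2 h at 37 °C, then given HDAC-Glo class I/II luminogenic reagent for 30 min at room temperature before luminescence was read.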

[5] = qHTS assay to identify small molecule HDAC inhibitors - cell viability counter screen (AID 1259365); further: series mostly up to about 92 µM; nearly all actives have a fitted effect of over 50% in size
How it was run: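 HCT-116 (wild type), 1,500 cells/well, overnight 37C/5% CO2; compound in DMSO 2hr; CellTiter-Glo 30min RT; luminescence read.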

[6] = qHTS assay to identify small molecule agonists of the sonic hedgehog signaling (Shh) pathway - cell viability counter screen (AID 1259366); further: nearly all actives have a fitted effect of over 50% in size; further: potency means the concentration at half of the fitted maximal effect
How it was run: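 CellTiter-Fluor fluorescence read-out, 1 hr at 37C, added after 23hr compound exposure. Cells: 3T3 Gli1-Luc, an NIH/3T3 clone with stably integrated Gli1-Luc reporter, plated 4hr before compound.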

[7] = qHTS assay to identify small molecule antagonists of the sonic hedgehog signaling (Shh) pathway - cell viability counter screen (AID 1259367); further: nearly all actives have a fitted effect of over 55% in size; further: potency means the concentration at half of the fitted maximal effect
How it was run: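 After a 4 hr settling period, 3T3 Gli1-Luc cells were treated with DMSO-dissolved chemicals and conditioned medium, kept 24 hr at 37C in 5% CO2, and assayed for viability by CellTiter-Fluor fluorescence following 1 hr reagent incubation.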

[8] = qHTS assay to identify small molecule agonists of the sonic hedgehog signaling (Shh) pathway (AID 1259368; calls by dose curve; further: series mostly up to about 92 µM; nearly all actives have a fitted effect of over 15% in size)
How it was run: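 NIH/3T3-derived 3T3Gli1-Luc cells carrying a stably integrated Gli1 response element–firefly luciferase reporter were plated, left 4 hr at 37 C, then given compounds in DMSO for 24 hr. Luminescence was read 30 min after adding luciferase reagent.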

[9] = qHTS assay to identify small molecule antagonists of the sonic hedgehog signaling (Shh) pathway (AID 1259369; calls by dose curve; further: nearly all actives have a fitted effect of over 45% in size; further: potency means the concentration at half of the fitted maximal effect)
How it was run: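 NIH/3T3-derived 3T3Gli1-Luc cells with stably integrated Gli1-Luc reporter were preincubated 4hr at 37 C, then given compounds in DMSO plus Shh conditioned medium and incubated 24hr. Firefly luciferase luminescence read after 30min reagent at room temperature.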

[10] = biological target: Estrogen receptor beta (Homo sapiens) (UniProt Q92731); assay: qHTS assay to identify small molecule agonists of the estrogen receptor beta (ER-beta) signaling pathway (AID 1259377; active means well fitted activation curve with a large enough effect in the signal ratio in the repeat runs, not every such curve was filed as active; the % refers to the signal ratio; further: potency means the concentration at half of the fitted maximal effect)
How it was run: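 Beta-lactamase reporter readout: fluorescence of LiveBLAzer B/G FRET substrate after 2 h at room temperature, following 16 h compound treatment of ER-beta-UAS-bla HEK293T cells at 37C in 2% charcoal-stripped FBS medium.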

[11] = qHTS assay to identify small molecule agonists of the androgen receptor (AR) signaling pathway in the presence of an antagonist - cell viability counter screen (AID 1259379); further: nearly all actives have a fitted effect of over 25% in size; further: potency means the concentration at half of the fitted maximal effect
How it was run: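 MDA-kb2 human breast carcinoma cells (stable MMTV-luciferase, AR/GR responsive) were seeded 3,000 cells/well, pre-incubated 5 hr at 37C without CO2, then given 3.0uM nilutamide and compounds at 15 concentrations for 16 hr. Viability was read by CellTiter-Fluor fluorescence.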

[12] = qHTS assay to identify small molecule agonists of the estrogen receptor beta (ER-beta) signaling pathway - cell viability counter screen (AID 1259380); further: nearly all actives have a fitted effect of over 30% in size; further: potency means the concentration at half of the fitted maximal effect
How it was run: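 ER-beta-UAS-bla HEK293T cells in medium with 2% charcoal-stripped FBS were preincubated 6 hr at 37C, dosed with compound in DMSO for 16 hr, then after the bla read, CellTiter-Glo was added for 30 min at room temperature; luminescence recorded.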

[13] = qHTS assay to identify small molecule agonists of the estrogen receptor alpha (ER-alpha) signaling pathway in the presence of an antagonist - cell viability counter screen (AID 1259386); further: series mostly up to about 92 µM; nearly all actives have a fitted effect of over 30% in size
How it was run: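 VM7Luc4E2 cells (endogenous full-length ER-alpha, 4×ERE-luciferase) were held 5 days in phenol red-free medium with 10% charcoal-stripped FBS, plated, then given 10.0nM ICI-182,780 and compounds at 15 concentrations for 22hr at 37C; viability read by CellTiter-Fluor fluorescence.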

[14] = biological target: Estrogen receptor (Homo sapiens) (UniProt P03372); assay: qHTS assay to identify small molecule antagonists of the estrogen receptor alpha (ER-alpha) signaling pathway using the BG1 cell line in the presence of 0.1 nM 17-beta-estradiol (AID 1259244); further: nearly all actives have a fitted effect of over 50% in size; further: potency means the concentration at half of the fitted maximal effect
How it was run: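 VM7Luc4E2 cells (endogenous full-length ER-alpha, stable 4xERE-luciferase) were grown 5 days in phenol red-free medium with charcoal-stripped FBS, then exposed 22 h at 37C to compounds plus 0.1 nM (final) 17beta-estradiol; ONE-Glo luminescence read-out.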

[15] = biological target: Estrogen receptor beta (Homo sapiens) (UniProt Q92731); assay: qHTS assay to identify small molecule antagonists of the estrogen receptor beta (ER-beta) signaling pathway (AID 1259378; active means well fitted inhibition curve with a large enough effect in the signal ratio in the repeat runs, not every such curve was filed as active; the % refers to the signal ratio; further: potency means the concentration at half of the fitted maximal effect)
How it was run: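 ER-beta-UAS-bla HEK293T (GripTite) cells in 2% charcoal-stripped FBS medium were preincubated 6 hr at 37C, dosed with compound, then stimulated with 1 nM E2 (final) for 16 hr; beta-lactamase reporter read by B/G FRET fluorescence after 2 hr substrate loading.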

[16] = qHTS assay to identify small molecule antagonists of the estrogen receptor beta (ER-beta) signaling pathway - cell viability counter screen (AID 1259382); further: nearly all actives have a fitted effect of over 55% in size; further: potency means the concentration at half of the fitted maximal effect
How it was run: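 ER-beta-UAS-bla HEK293T cells (2,000/well, 2% charcoal-stripped FBS) were pre-incubated 6 hr at 37C, then given compound plus 1nM final 17-beta-estradiol for 16 hr. Viability was read in the same wells by CellTiter-Glo luminescence after 30 min at room temperature.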

[17] = biological target: Estrogen receptor (Homo sapiens) (UniProt P03372); assay: qHTS assay to identify small molecule agonists of the estrogen receptor alpha (ER-alpha) signaling pathway in the presence of an antagonist (AID 1259383; calls by dose curve; further: nearly all actives have a fitted effect of over 15% in size; further: potency means the concentration at half of the fitted maximal effect; on activation: top concentration of the series differs between compounds)
How it was run: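 VM7Luc4E2 cells (endogenous full-length ER-alpha, 4×ERE-luciferase) were precultured 5 days in phenol red-free medium with 10% charcoal-stripped FBS, given 10.0nM ICI-182,780 (final), then treated with compounds at 15 concentrations for 22hr at 37C; luminescence read with ONE-Glo.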

[18] = qHTS assay to identify small molecule agonists or antagonists of the thyroid stimulating hormone receptor (TSHR) signaling pathway - wild type cell line counter screen (AID 1259384; calls by dose curve)
How it was run: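 Wild-type HEK293 cells were plated 18 h at 37 C/5% CO2, pin-dosed with compound plus Ro20-1724 medium, held 30 min at room temperature, then given cAMP-d2 and anti-cAMP-cryptate; fluorescence was read after 1 h. Fifteen concentrations, triplicate.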

[19] = biological target: Thyrotropin receptor (Homo sapiens) (UniProt P16473); assay: qHTS assay to identify small molecule antagonists of the thyroid stimulating hormone receptor (TSHR) signaling pathway (AID 1259385; calls by dose curve; further: nearly all actives have a fitted effect of over 20% in size)
How it was run: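 TSHR-HEK293 cells were plated and held 18 h at 37C/5% CO2, then given compound plus Ro20-1724 and stimulated with TSH at 1.5 ng/mL final. After 30 min at room temperature, cAMP was detected with cAMP-d2/anti-cAMP-cryptate (1 h) by fluorescence.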

Thyrotropin receptor (Homo sapiens), sequence (P16473 whole entry, looked up): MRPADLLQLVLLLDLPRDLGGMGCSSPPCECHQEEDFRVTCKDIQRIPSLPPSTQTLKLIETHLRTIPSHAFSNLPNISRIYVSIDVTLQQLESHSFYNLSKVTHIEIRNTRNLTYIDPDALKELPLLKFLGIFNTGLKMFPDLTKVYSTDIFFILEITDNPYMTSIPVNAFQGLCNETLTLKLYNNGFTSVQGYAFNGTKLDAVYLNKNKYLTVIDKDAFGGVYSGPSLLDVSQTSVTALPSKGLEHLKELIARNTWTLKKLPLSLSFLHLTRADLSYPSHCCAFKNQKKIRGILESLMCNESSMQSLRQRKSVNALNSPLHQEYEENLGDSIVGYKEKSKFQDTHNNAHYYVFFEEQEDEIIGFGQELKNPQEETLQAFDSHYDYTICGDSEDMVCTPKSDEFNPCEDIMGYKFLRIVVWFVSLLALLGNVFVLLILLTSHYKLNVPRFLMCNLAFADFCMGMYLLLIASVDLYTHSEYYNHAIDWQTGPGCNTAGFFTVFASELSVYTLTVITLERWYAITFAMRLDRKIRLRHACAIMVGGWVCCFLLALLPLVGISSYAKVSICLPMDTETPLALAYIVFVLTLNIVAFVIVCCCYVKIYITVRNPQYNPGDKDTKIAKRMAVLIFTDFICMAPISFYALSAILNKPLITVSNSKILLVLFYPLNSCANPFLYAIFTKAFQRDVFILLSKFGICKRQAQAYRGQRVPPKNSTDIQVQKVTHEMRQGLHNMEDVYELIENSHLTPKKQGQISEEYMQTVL
Estrogen receptor (Homo sapiens), sequence (P03372 whole entry, looked up): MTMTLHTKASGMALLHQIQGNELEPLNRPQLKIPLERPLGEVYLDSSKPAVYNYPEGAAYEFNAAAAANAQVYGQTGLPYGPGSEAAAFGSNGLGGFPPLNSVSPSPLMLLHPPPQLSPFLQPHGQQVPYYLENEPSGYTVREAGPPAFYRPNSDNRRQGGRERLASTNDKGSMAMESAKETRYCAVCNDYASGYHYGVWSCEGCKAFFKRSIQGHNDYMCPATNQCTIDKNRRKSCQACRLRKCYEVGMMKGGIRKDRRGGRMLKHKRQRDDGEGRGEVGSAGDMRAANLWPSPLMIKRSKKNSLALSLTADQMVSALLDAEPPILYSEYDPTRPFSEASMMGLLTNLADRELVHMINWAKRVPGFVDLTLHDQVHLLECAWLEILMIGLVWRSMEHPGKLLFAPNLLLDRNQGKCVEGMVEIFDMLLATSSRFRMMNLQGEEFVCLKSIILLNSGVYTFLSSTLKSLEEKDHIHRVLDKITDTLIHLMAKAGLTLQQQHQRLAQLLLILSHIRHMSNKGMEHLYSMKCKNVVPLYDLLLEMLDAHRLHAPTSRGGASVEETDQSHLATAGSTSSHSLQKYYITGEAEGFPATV
Estrogen receptor beta (Homo sapiens), sequence (Q92731 whole entry, looked up): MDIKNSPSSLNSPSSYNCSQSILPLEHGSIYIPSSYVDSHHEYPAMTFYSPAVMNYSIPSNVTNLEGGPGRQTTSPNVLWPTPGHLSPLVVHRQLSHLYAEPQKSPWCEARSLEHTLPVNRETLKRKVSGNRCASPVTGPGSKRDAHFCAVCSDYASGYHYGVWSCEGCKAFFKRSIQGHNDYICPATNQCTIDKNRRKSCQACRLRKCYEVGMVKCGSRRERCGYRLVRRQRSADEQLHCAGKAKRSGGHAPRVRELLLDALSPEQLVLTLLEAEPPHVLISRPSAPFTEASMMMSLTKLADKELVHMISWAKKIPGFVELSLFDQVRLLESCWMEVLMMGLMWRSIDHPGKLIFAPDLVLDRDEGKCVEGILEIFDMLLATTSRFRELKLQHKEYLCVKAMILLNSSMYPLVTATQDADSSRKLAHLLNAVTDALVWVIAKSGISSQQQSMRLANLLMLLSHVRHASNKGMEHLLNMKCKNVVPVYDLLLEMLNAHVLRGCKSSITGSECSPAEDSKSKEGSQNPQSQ

Row | SMILES | Potency [1] | Potency [2] | outcome [3] | Potency [4] | outcome [5] | Potency [6] | Potency [7] | Potency [8] | Potency [9] | Potency [10] | Potency [11] | Potency [12] | Potency [13] | Potency [14] | Potency [15] | Potency [16] | Potency [17] | outcome [18] | outcome [19]
1 | C[C@]12CCC(=O)C[C@@H]1CC[C@@H]1[C@@H]2CC[C@]2(C)[C@@H](O)CC[C@@H]12 | inactive | inactive | inactive | inactive | inactive | inactive | inactive | inactive | 17 µM (active) and 13.7 µM (active) | 853 nM (active) and 546 nM (active) | 67.8 µM (active) and inactive | 13.5 µM (active) and 12.2 µM (active) | inactive | – | – | – | – | – | –
2 | NC(=S)Nc1ccccc1 | inactive | inactive | – | – | inactive | inactive | inactive | inactive | inactive | inactive | 24.7 µM (active) and inactive | 44 µM (active) and inactive | inactive | 27.8 µM (active) and inactive | inactive | 27.8 µM (active) and inactive | inactive | inactive | inactive
3 | CCCCC(CC)COC(=O)Cl (centres undefined) | inactive | inactive | – | – | inactive | inactive | inactive | inactive | inactive | inactive | inactive | inactive | inactive | inactive | inactive | inactive | inactive | inactive | inactive
4 | CCOC(=O)C(C)OC(=O)c1cc(Oc2ccc(C(F)(F)F)cc2Cl)ccc1[N+](=O)[O-] (centres undefined) | inactive | inactive | – | – | inactive | inactive | inactive | inactive | inactive | inactive | inactive | inactive | inactive | inactive | – | inactive | inactive | – | inactive
5 | O=S(=O)(Oc1ccc(Cl)cc1)c1ccc(Cl)cc1 | inactive | inactive | – | – | inactive | inactive | inactive | inactive | inactive | inactive | – | inactive | inactive | inactive | inactive | inactive | inactive | inactive | –
6 | c1nc[nH]n1 | inactive | inactive | – | – | inactive | inactive | inactive | inactive | inactive | inactive | inactive | inactive | inactive | inactive | inactive | inactive | inactive | – | inactive
7 | CC(C)C(=O)OCC(C)(C)C(OC(=O)C(C)C)C(C)C (centres undefined) | inactive | inactive | – | – | inactive | inactive | inactive | inactive | inactive | inactive and 27.3 µM (active) | – | inactive | inactive | inactive | inactive | inactive | inactive and 27.3 µM (active) | – | inactive
8 | CC(C)c1ccc(CO)cc1 | inactive | inactive | – | – | inactive | inactive | inactive | inactive | inactive | – | inactive | inactive | inactive | inactive | – | inactive | inactive | inactive | inactive
9 | CCN(CC)C(=O)SCc1ccc(Cl)cc1 | inactive | inactive | – | inactive | inactive | inactive | inactive | inactive | inactive | – | – | inactive | inactive | inactive | – | inactive | inactive | inactive | –
10 | N[C@@H](Cc1ccc(N(CCCl)CCCl)cc1)C(=O)O | inactive | inactive | inactive | inactive | inactive | inactive | – | inactive | inactive | inactive | inactive | inactive | inactive | – | inactive | inactive | – | inactive | inactive
11 | c1ccc(-c2cccc(-c3ccccc3)c2)cc1 | inactive | inactive | – | – | inactive | inactive | inactive | inactive | inactive | – | – | 19.5 µM (active) and 30.6 µM (active) | inactive | inactive | – | inactive | inactive | inactive | inactive
12 | Oc1cc(Cl)c(Cl)cc1Cl | inactive | inactive | inactive | – | inactive | inactive | inactive | inactive | inactive | inactive | inactive | inactive | inactive | – | inactive | inactive | – | inactive | inactive
13 | CCOCN(C(=O)CCl)c1c(C)cccc1CC | inactive | inactive | – | inactive | inactive | 57.7 µM (active) and 30.6 µM (active) | 54.5 µM (active) | inactive | 18.3 µM (active) and 19.3 µM (active) | – | – | 48.6 µM (active) | inactive | 45.9 µM (active) and 48.6 µM (active) | 21.7 µM (active) | – | inactive | inactive | inactive
14 | ClC1C(Cl)C(Cl)C(Cl)C(Cl)C1Cl (centres undefined) | inactive | inactive | inactive | inactive | inactive | inactive | inactive | inactive | inactive | – | – | inactive and 27.3 µM (active) and 54.5 µM (active) | inactive | – | inactive | inactive | – | inactive | inactive
15 | CCCCCCCCCCCOC(=O)c1ccccc1C(=O)OCCCCCCCCCCC | inactive | inactive | – | – | inactive | inactive | inactive | inactive | inactive | inactive | – | inactive | inactive | inactive | inactive | inactive | inactive | inactive | inactive
